# From publication PMC11006913
# Numbering of substitutions follows the chain as printed.
# What was measured:
# Assay in all cases: PBM; 200 nM protein, PBS
# Conditions in all cases: dsDNA, one strand shown
# HOXB4 [1] = biological target: HOXB4 (Homo sapiens, UniProt P17483 148-234)
# VENTX [2] = biological target: T1, VENTX (Homo sapiens, UniProt O95231 78-163, R121Q)
# T1 sequence: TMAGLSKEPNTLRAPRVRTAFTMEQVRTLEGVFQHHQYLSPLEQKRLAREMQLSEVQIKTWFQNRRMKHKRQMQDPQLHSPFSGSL
# HOXB9 [3] = biological target: HOXB9 (Homo sapiens, UniProt P17482 171-250, T197M)
# HOXB9 (Homo sapiens, UniProt P17482 171-250, T197M), sequence (P17482 171-250 T197M): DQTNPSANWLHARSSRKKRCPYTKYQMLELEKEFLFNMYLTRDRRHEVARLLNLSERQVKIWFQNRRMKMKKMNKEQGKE
# HOXA4 [4] = biological target: HOXA4 (Homo sapiens, UniProt Q00056 201-287, W262R)
# HOXA4 (Homo sapiens, UniProt Q00056 201-287, W262R), sequence (Q00056 201-287 W262R): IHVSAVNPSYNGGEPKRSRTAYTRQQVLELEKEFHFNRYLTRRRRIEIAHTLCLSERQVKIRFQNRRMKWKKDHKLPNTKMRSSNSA
# VENTX [5] = biological target: T2, VENTX (Homo sapiens, UniProt O95231 78-163)
# T2 sequence: T1 sequence with Q44R
# HOXA7 [6] = biological target: HOXA7 (Homo sapiens, UniProt P31268 116-202)
# HOXA7 (Homo sapiens, UniProt P31268 116-202), sequence (P31268 116-202): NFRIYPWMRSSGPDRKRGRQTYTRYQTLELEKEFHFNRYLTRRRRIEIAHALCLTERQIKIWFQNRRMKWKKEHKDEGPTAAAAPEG
# VENTX [7] = biological target: T3, VENTX (Homo sapiens, UniProt O95231 78-163, Y115F)
# T3 sequence: T1 sequence with Y38F, Q44R
# HOXB6 [8] = biological target: HOXB6 (Homo sapiens, UniProt P17509 132-218, K202E)
# HOXB6 (Homo sapiens, UniProt P17509 132-218, K202E), sequence (P17509 132-218 K202E): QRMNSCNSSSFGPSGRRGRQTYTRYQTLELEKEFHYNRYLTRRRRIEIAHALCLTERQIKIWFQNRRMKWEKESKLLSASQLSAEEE
# HOXA2 [9] = biological target: HOXA2 (Homo sapiens, UniProt O43364 129-215, R185T)
# HOXA2 (Homo sapiens, UniProt O43364 129-215, R185T), sequence (O43364 129-215 R185T): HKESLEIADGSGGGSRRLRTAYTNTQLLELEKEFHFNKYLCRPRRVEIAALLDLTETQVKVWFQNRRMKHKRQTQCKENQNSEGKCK
# HOXA4 [10] = biological target: HOXA4 (Homo sapiens, UniProt Q00056 201-287, R217L)
# HOXA4 (Homo sapiens, UniProt Q00056 201-287, R217L), sequence (Q00056 201-287 R217L): as the sequence (Q00056 201-287 W262R) above, with R17L, R62W counted along it
# HOXB4 [11] = biological target: HOXB4 (Homo sapiens, UniProt P17483 148-234, V174I)
# HOXB4 (Homo sapiens, UniProt P17483 148-234, V174I), sequence (P17483 148-234 V174I): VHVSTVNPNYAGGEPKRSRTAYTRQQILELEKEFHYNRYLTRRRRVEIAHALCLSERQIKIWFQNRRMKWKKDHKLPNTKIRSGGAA
# MSX2 [12] = biological target: MSX2 (Homo sapiens, UniProt P35548 130-214, R199I)
# MSX2 (Homo sapiens, UniProt P35548 130-214, R199I), sequence (P35548 130-214 R199I): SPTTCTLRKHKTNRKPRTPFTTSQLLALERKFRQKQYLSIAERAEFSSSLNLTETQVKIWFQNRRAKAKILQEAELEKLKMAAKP
# HOXA2 [13] = biological target: HOXA2 (Homo sapiens, UniProt O43364 129-215, R185K)
# HOXA2 (Homo sapiens, UniProt O43364 129-215, R185K), sequence (O43364 129-215 R185K): as the sequence (O43364 129-215 R185T) above, with T57K counted along it
# HOXA4 [14] = biological target: HOXA4 (Homo sapiens, UniProt Q00056 201-287)
# HOXA4 (Homo sapiens, UniProt Q00056 201-287), sequence (Q00056 201-287): as the sequence (Q00056 201-287 W262R) above, with R62W counted along it
# HOXC10 [15] = biological target: HOXC10 (Homo sapiens, UniProt Q9NYD6 254-340, K271E)
# HOXC10 (Homo sapiens, UniProt Q9NYD6 254-340, K271E), sequence (Q9NYD6 254-340 K271E): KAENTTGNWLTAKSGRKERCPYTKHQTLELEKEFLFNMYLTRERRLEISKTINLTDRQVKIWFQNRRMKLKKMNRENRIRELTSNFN
# MSX2 [16] = biological target: MSX2 (Homo sapiens, UniProt P35548 130-214)
# MSX2 (Homo sapiens, UniProt P35548 130-214), sequence (P35548 130-214): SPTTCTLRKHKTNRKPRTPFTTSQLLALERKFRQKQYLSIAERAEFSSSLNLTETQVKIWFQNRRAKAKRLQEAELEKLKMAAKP
# VAX1 [17] = biological target: VAX1 (Homo sapiens, UniProt Q5SQQ9 86-172)
# VAX1 (Homo sapiens, UniProt Q5SQQ9 86-172), sequence (Q5SQQ9 86-172): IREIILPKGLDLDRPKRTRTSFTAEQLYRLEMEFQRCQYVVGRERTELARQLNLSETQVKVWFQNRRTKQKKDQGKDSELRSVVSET
# MSX2 [18] = biological target: MSX2 (Homo sapiens, UniProt P35548 130-214, F161Y)
# MSX2 (Homo sapiens, UniProt P35548 130-214, F161Y), sequence (P35548 130-214 F161Y): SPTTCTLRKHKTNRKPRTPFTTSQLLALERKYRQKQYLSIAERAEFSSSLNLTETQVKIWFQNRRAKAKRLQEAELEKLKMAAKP
# VAX1 [19] = biological target: VAX1 (Homo sapiens, UniProt Q5SQQ9 86-172, T142I)
# VAX1 (Homo sapiens, UniProt Q5SQQ9 86-172, T142I), sequence (Q5SQQ9 86-172 T142I): as the sequence (Q5SQQ9 86-172) above, with T57I counted along it
# HOXA2 [20] = biological target: HOXA2 (Homo sapiens, UniProt O43364 129-215, Y150S)
# HOXA2 (Homo sapiens, UniProt O43364 129-215, Y150S), sequence (O43364 129-215 Y150S): as the sequence (O43364 129-215 R185T) above, with Y22S, T57R counted along it
# HOXA7 [21] = biological target: HOXA7 (Homo sapiens, UniProt P31268 116-202, W177C)
# HOXA7 (Homo sapiens, UniProt P31268 116-202, W177C), sequence (P31268 116-202 W177C): as the sequence (P31268 116-202) above, with W62C counted along it
# HOXA4 [22] = biological target: HOXA4 (Homo sapiens, UniProt Q00056 201-287, W262F)
# HOXA4 (Homo sapiens, UniProt Q00056 201-287, W262F), sequence (Q00056 201-287 W262F): as the sequence (Q00056 201-287 W262R) above, with R62F counted along it
# HOXA2 [23] = biological target: HOXA2 (Homo sapiens, UniProt O43364 129-215)
# HOXA2 (Homo sapiens, UniProt O43364 129-215), sequence (O43364 129-215): as the sequence (O43364 129-215 R185T) above, with T57R counted along it
# VAX1 [24] = biological target: VAX1 (Homo sapiens, UniProt Q5SQQ9 86-172, K157R)
# VAX1 (Homo sapiens, UniProt Q5SQQ9 86-172, K157R), sequence (Q5SQQ9 86-172 K157R): as the sequence (Q5SQQ9 86-172) above, with K72R counted along it
# HOXB6 [25] = biological target: HOXB6 (Homo sapiens, UniProt P17509 132-218)
# HOXB6 (Homo sapiens, UniProt P17509 132-218), sequence (P17509 132-218): as the sequence (P17509 132-218 K202E) above, with E71K counted along it
# HOXC9 [26] = biological target: HOXC9 (Homo sapiens, UniProt P31274 178-260, K195R)
# HOXC9 (Homo sapiens, UniProt P31274 178-260, K195R), sequence (P31274 178-260 K195R): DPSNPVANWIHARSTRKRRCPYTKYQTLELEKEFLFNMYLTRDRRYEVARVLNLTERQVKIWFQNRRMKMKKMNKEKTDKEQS
# HOXC10 [27] = biological target: HOXC10 (Homo sapiens, UniProt Q9NYD6 254-340)
# HOXC10 (Homo sapiens, UniProt Q9NYD6 254-340), sequence (Q9NYD6 254-340): as the sequence (Q9NYD6 254-340 K271E) above, with E18K counted along it
# HOXB9 [28] = biological target: HOXB9 (Homo sapiens, UniProt P17482 171-250)
# HOXB9 (Homo sapiens, UniProt P17482 171-250), sequence (P17482 171-250): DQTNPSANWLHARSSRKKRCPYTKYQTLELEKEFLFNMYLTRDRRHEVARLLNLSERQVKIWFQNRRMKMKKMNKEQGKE
# HOXC9 [29] = biological target: HOXC9 (Homo sapiens, UniProt P31274 178-260)
# HOXC9 (Homo sapiens, UniProt P31274 178-260), sequence (P31274 178-260): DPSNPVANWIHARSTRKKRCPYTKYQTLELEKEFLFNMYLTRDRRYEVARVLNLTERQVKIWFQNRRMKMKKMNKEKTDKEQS
# HOXC9 [30] = biological target: HOXC9 (Homo sapiens, UniProt P31274 178-260, R193K)
# HOXC9 (Homo sapiens, UniProt P31274 178-260, R193K), sequence (P31274 178-260 R193K): as the sequence (P31274 178-260) above, with R16K counted along it
# HOXD13 = HOXD13 (Homo sapiens, UniProt P35453 263-343, T313A)
# HOXD13, sequence (P35453 263-343 T313A): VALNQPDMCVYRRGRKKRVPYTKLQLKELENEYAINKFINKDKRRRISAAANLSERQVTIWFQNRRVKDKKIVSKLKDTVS
# HOXB9 [31] = biological target: HOXB9 (Homo sapiens, UniProt P17482 171-250, R186Q)
# HOXB9 (Homo sapiens, UniProt P17482 171-250, R186Q), sequence (P17482 171-250 R186Q): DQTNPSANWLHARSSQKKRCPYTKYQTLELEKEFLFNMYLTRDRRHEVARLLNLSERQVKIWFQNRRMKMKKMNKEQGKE
# HOXC9 [32] = biological target: HOXC9 (Homo sapiens, UniProt P31274 178-260, R222W)
# HOXC9 (Homo sapiens, UniProt P31274 178-260, R222W), sequence (P31274 178-260 R222W): as the sequence (P31274 178-260) above, with R45W counted along it
# ALX4 [33] = biological target: ALX4 (Homo sapiens, UniProt Q9H161 200-286)
# ALX4 (Homo sapiens, UniProt Q9H161 200-286), sequence (Q9H161 200-286): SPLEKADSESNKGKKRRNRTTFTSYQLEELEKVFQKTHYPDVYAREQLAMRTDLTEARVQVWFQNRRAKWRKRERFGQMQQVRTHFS
# ALX4 [34] = biological target: ALX4 (Homo sapiens, UniProt Q9H161 200-286, Q225E)
# ALX4 (Homo sapiens, UniProt Q9H161 200-286, Q225E), sequence (Q9H161 200-286 Q225E): as the sequence (Q9H161 200-286) above, with Q26E counted along it
# HOXB4 (Homo sapiens, UniProt P17483 148-234), sequence (P17483 148-234): as the sequence (P17483 148-234 V174I) above, with I27V counted along it
sequence,measurement,setting,value
GGTCATTA,binding signal,HOXB4 [1],"13.3 upbm affinity estimate (log intensity, higher = more binding, comparable within an allelic series)"
same,binding signal,VENTX [2],"11.8 upbm affinity estimate (log intensity, higher = more binding, comparable within an allelic series)"
same,binding signal,HOXB9 [3],"10 upbm affinity estimate (log intensity, higher = more binding, comparable within an allelic series)"
same,binding signal,HOXA4 [4],"10.6 upbm affinity estimate (log intensity, higher = more binding, comparable within an allelic series)"
same,binding signal,VENTX [5],"12.4 upbm affinity estimate (log intensity, higher = more binding, comparable within an allelic series)"
same,binding signal,HOXA7 [6],"11.8 upbm affinity estimate (log intensity, higher = more binding, comparable within an allelic series)"
same,binding signal,VENTX [7],"11.8 upbm affinity estimate (log intensity, higher = more binding, comparable within an allelic series)"
same,binding signal,HOXB6 [8],"9.99 upbm affinity estimate (log intensity, higher = more binding, comparable within an allelic series)"
same,binding signal,HOXA2 [9],"13 upbm affinity estimate (log intensity, higher = more binding, comparable within an allelic series)"
same,binding signal,HOXA4 [10],"12.5 upbm affinity estimate (log intensity, higher = more binding, comparable within an allelic series)"
same,binding signal,HOXB4 [11],"14 upbm affinity estimate (log intensity, higher = more binding, comparable within an allelic series)"
same,binding signal,MSX2 [12],"11.6 upbm affinity estimate (log intensity, higher = more binding, comparable within an allelic series)"
same,binding signal,HOXA2 [13],"13.7 upbm affinity estimate (log intensity, higher = more binding, comparable within an allelic series)"
same,binding signal,HOXA4 [14],"13.9 upbm affinity estimate (log intensity, higher = more binding, comparable within an allelic series)"
same,binding signal,HOXC10 [15],"12 upbm affinity estimate (log intensity, higher = more binding, comparable within an allelic series)"
same,binding signal,MSX2 [16],"12.7 upbm affinity estimate (log intensity, higher = more binding, comparable within an allelic series)"
same,binding signal,VAX1 [17],"13.6 upbm affinity estimate (log intensity, higher = more binding, comparable within an allelic series)"
same,binding signal,MSX2 [18],"12.5 upbm affinity estimate (log intensity, higher = more binding, comparable within an allelic series)"
same,binding signal,VAX1 [19],"13.5 upbm affinity estimate (log intensity, higher = more binding, comparable within an allelic series)"
same,binding signal,HOXA2 [20],"10.9 upbm affinity estimate (log intensity, higher = more binding, comparable within an allelic series)"
same,binding signal,HOXA7 [21],"8.85 upbm affinity estimate (log intensity, higher = more binding, comparable within an allelic series)"
same,binding signal,HOXA4 [22],"11.9 upbm affinity estimate (log intensity, higher = more binding, comparable within an allelic series)"
same,binding signal,HOXA2 [23],"12.8 upbm affinity estimate (log intensity, higher = more binding, comparable within an allelic series)"
same,binding signal,VAX1 [24],"13.6 upbm affinity estimate (log intensity, higher = more binding, comparable within an allelic series)"
same,binding signal,HOXB6 [25],"12.1 upbm affinity estimate (log intensity, higher = more binding, comparable within an allelic series)"
GTCATTAA,binding signal,HOXB4 [1],"13.3 upbm affinity estimate (log intensity, higher = more binding, comparable within an allelic series)"
same,binding signal,VENTX [2],"12.1 upbm affinity estimate (log intensity, higher = more binding, comparable within an allelic series)"
same,binding signal,HOXB9 [3],"10.4 upbm affinity estimate (log intensity, higher = more binding, comparable within an allelic series)"
same,binding signal,HOXA4 [4],"10.9 upbm affinity estimate (log intensity, higher = more binding, comparable within an allelic series)"
same,binding signal,HOXC9 [26],"13.1 upbm affinity estimate (log intensity, higher = more binding, comparable within an allelic series)"
same,binding signal,VENTX [5],"12.6 upbm affinity estimate (log intensity, higher = more binding, comparable within an allelic series)"
same,binding signal,HOXA7 [6],"12.2 upbm affinity estimate (log intensity, higher = more binding, comparable within an allelic series)"
same,binding signal,HOXC10 [27],"12.6 upbm affinity estimate (log intensity, higher = more binding, comparable within an allelic series)"
same,binding signal,VENTX [7],"12.1 upbm affinity estimate (log intensity, higher = more binding, comparable within an allelic series)"
same,binding signal,HOXB6 [8],"10.3 upbm affinity estimate (log intensity, higher = more binding, comparable within an allelic series)"
same,binding signal,HOXA2 [9],"13.2 upbm affinity estimate (log intensity, higher = more binding, comparable within an allelic series)"
same,binding signal,HOXA4 [10],"12.9 upbm affinity estimate (log intensity, higher = more binding, comparable within an allelic series)"
same,binding signal,HOXB9 [28],"12.5 upbm affinity estimate (log intensity, higher = more binding, comparable within an allelic series)"
same,binding signal,HOXB4 [11],"13.9 upbm affinity estimate (log intensity, higher = more binding, comparable within an allelic series)"
same,binding signal,HOXC9 [29],"13.2 upbm affinity estimate (log intensity, higher = more binding, comparable within an allelic series)"
same,binding signal,HOXC9 [30],"13.1 upbm affinity estimate (log intensity, higher = more binding, comparable within an allelic series)"
same,binding signal,HOXA2 [13],"13.8 upbm affinity estimate (log intensity, higher = more binding, comparable within an allelic series)"
same,binding signal,HOXA4 [14],"14.1 upbm affinity estimate (log intensity, higher = more binding, comparable within an allelic series)"
same,binding signal,HOXC10 [15],"12.8 upbm affinity estimate (log intensity, higher = more binding, comparable within an allelic series)"
same,binding signal,VAX1 [17],"13.4 upbm affinity estimate (log intensity, higher = more binding, comparable within an allelic series)"
same,binding signal,HOXD13,"11.6 upbm affinity estimate (log intensity, higher = more binding, comparable within an allelic series)"
same,binding signal,HOXB9 [31],"12.2 upbm affinity estimate (log intensity, higher = more binding, comparable within an allelic series)"
same,binding signal,HOXC9 [32],"11 upbm affinity estimate (log intensity, higher = more binding, comparable within an allelic series)"
same,binding signal,VAX1 [19],"13.4 upbm affinity estimate (log intensity, higher = more binding, comparable within an allelic series)"
same,binding signal,HOXA2 [20],"11 upbm affinity estimate (log intensity, higher = more binding, comparable within an allelic series)"
same,binding signal,HOXA7 [21],"8.94 upbm affinity estimate (log intensity, higher = more binding, comparable within an allelic series)"
same,binding signal,HOXA4 [22],"12.6 upbm affinity estimate (log intensity, higher = more binding, comparable within an allelic series)"
same,binding signal,HOXA2 [23],"12.9 upbm affinity estimate (log intensity, higher = more binding, comparable within an allelic series)"
same,binding signal,VAX1 [24],"13.3 upbm affinity estimate (log intensity, higher = more binding, comparable within an allelic series)"
same,binding signal,HOXB6 [25],"12.4 upbm affinity estimate (log intensity, higher = more binding, comparable within an allelic series)"
CCGCCTAG,binding signal,HOXB4 [1],"7.58 upbm affinity estimate (log intensity, higher = more binding, comparable within an allelic series)"
same,binding signal,HOXB9 [3],"8.4 upbm affinity estimate (log intensity, higher = more binding, comparable within an allelic series)"
same,binding signal,HOXB9 [28],"8.41 upbm affinity estimate (log intensity, higher = more binding, comparable within an allelic series)"
same,binding signal,HOXB4 [11],"7.95 upbm affinity estimate (log intensity, higher = more binding, comparable within an allelic series)"
same,binding signal,HOXB9 [31],"8.38 upbm affinity estimate (log intensity, higher = more binding, comparable within an allelic series)"
CCCCCTCG,binding signal,HOXB4 [1],"7.86 upbm affinity estimate (log intensity, higher = more binding, comparable within an allelic series)"
same,binding signal,HOXB9 [3],"8.45 upbm affinity estimate (log intensity, higher = more binding, comparable within an allelic series)"
same,binding signal,ALX4 [33],"8.09 upbm affinity estimate (log intensity, higher = more binding, comparable within an allelic series)"
same,binding signal,ALX4 [34],"7.97 upbm affinity estimate (log intensity, higher = more binding, comparable within an allelic series)"
same,binding signal,HOXA2 [9],"7.09 upbm affinity estimate (log intensity, higher = more binding, comparable within an allelic series)"
same,binding signal,HOXB9 [28],"8.63 upbm affinity estimate (log intensity, higher = more binding, comparable within an allelic series)"
same,binding signal,HOXB4 [11],"7.85 upbm affinity estimate (log intensity, higher = more binding, comparable within an allelic series)"
same,binding signal,MSX2 [12],"9.51 upbm affinity estimate (log intensity, higher = more binding, comparable within an allelic series)"
same,binding signal,HOXA2 [13],"10.2 upbm affinity estimate (log intensity, higher = more binding, comparable within an allelic series)"
same,binding signal,MSX2 [16],"9.66 upbm affinity estimate (log intensity, higher = more binding, comparable within an allelic series)"
same,binding signal,HOXB9 [31],"8.59 upbm affinity estimate (log intensity, higher = more binding, comparable within an allelic series)"
same,binding signal,MSX2 [18],"9.64 upbm affinity estimate (log intensity, higher = more binding, comparable within an allelic series)"
same,binding signal,HOXA2 [20],"10.3 upbm affinity estimate (log intensity, higher = more binding, comparable within an allelic series)"
same,binding signal,HOXA2 [23],"7.14 upbm affinity estimate (log intensity, higher = more binding, comparable within an allelic series)"
CGGTTCCC,binding signal,HOXB4 [1],"7.65 upbm affinity estimate (log intensity, higher = more binding, comparable within an allelic series)"
same,binding signal,HOXB9 [3],"8.58 upbm affinity estimate (log intensity, higher = more binding, comparable within an allelic series)"
same,binding signal,HOXB9 [28],"8.52 upbm affinity estimate (log intensity, higher = more binding, comparable within an allelic series)"
same,binding signal,HOXB4 [11],"7.57 upbm affinity estimate (log intensity, higher = more binding, comparable within an allelic series)"
same,binding signal,HOXB9 [31],"8.49 upbm affinity estimate (log intensity, higher = more binding, comparable within an allelic series)"
